KKLEB tox: cytotoxicity in KKLEB CF airway cells, primary screen, cytotoxicity control for CF NF-kB inhibitor project, cell-based, uHTS, fluorescence assay plates; KKLEB CF airway cells viability, ATPlite luminescence, overnight; stronger effect = lower value; cells stimulated with P. aeruginosa culture filtrate; activity change (cytotoxicity), % at 5 µM; hit rate 0.36% among 360,000;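 active = corrected activity change at or below -50% at 5 µM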
Peg3 prom inh: Peg3 promoter-driven luciferase inhibitors, primary screen, cell-based, HeLa, luciferase luminescence; HeLa PEG-Prom luciferase reporter, overnight; hit rate 1.7% among 360,000; inhibition, % at 20 µM;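 active = inhibition of at least 50% at 20 µM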
CF NFkB block: inhibitors of PAF-induced NF-kB signaling, primary screen, cell-based, GFP fluorescence, uHTS. KKLEB NF-kB-GFP reporter, GFP fluorescence overnight. inhibition, % at 5 µM. hit rate 0.86% among 360,000. AID 588850, 2011;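 active = at least 50% inhibition at 5 µM, scaled per plate between neutral and stimulator controls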;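 also: PAF is a Pseudomonas aeruginosa culture filtrate used as stimulus; plate controls were PAF-stimulated DMSO wells for no effect and unstimulated DMSO wells for full effect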
HIF-2a inh: HIF-2a reporter inhibitors, primary screen, luminescence, 786-0 RCC cells; hit rate 0.72% among 360,000; 786-0 RCC cells HIF-2a reporter, luciferase luminescence, overnight; inhibition, % at 18.8 µM;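 active = inhibition of the luminescence signal of 40% or more relative to plate controls, in a single-dose primary screen at 18.75 µM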
LMP1 NFkB inh: EBV LMP1-driven NF-kappaB luciferase reporter inhibitors, primary screen, cell-based, luminescence, single point; inhibition, % at 12.5 µM; hit rate 0.69% among 350,000; LMP1-induced NF-kappaB luciferase reporter cells; in the data active = inhibition above about 41%; inconclusive = no clear call, values can overlap the other calls;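 also: 0% = neutral control wells and 100% = reference inhibitor control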
MITF TRPM1 inh: inhibitors of MITF-dependent TRPM1 promoter reporter, primary screen, cell-based, SK-MEL-5, single point, luciferase; hit rate 0.83% among 330,000; SK-MEL-5 TRPM1 promoter luciferase, 24 h; inhibition, % at 12.5 µM;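 active = mean inhibition across replicates of 60% or more, whatever share of single replicates reaches that level; inconclusive = some that reach 60%, reason not given; inactive = mean inhibition across replicates below 60%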
* = called active by the depositor; ? = inconclusive; / = no result shown. Rows were chosen to be rich in hits. Some 3% of all compounds tested hit in one or more screens of this group.

SMILES	KKLEB tox	Peg3 prom inh	CF NFkB block	HIF-2a inh	LMP1 NFkB inh	MITF TRPM1 inh
CC(NS(=O)(=O)c1cccc(Cl)c1F)[C@H](O)c1ccccc1 (stereo partly drawn)	10	3	-20	12	-10	/
OC(c1ccccc1)c1ncc(-c2cccc(OCc3ccccc3)c2)[nH]1 (stereo not drawn)	-9	16	6	-29	/	/
O=CNc1cc(-c2ccc(C(=O)NC3CC3)cc2)cn2c(-c3ccc(F)c(Cl)c3)cnc12	-8	28	3	-149	/	/
CCOC(=O)C1CCN(C(=O)CNC(=O)OC(C)(C)C)CC1	1	6	4	5	43*	1
O=C(Nc1ccc(S(=O)(=O)Nc2ncccn2)cc1)c1cccc([N+](=O)[O-])c1	9	9	-15	15	2	/
Cc1ccc(NC(=O)C2(C)CCN2Cc2cccc3c2OCO3)cc1O (stereo not drawn)	2	-9	19	-10	/	/
N/C(Cc1ccc(Cl)cc1)=N\OC(=O)c1ccc2ccccc2c1	9	105*	17	-1	3	-13
COCCN1CC(=O)N(c2cccc(C)c2C)C(c2ccc(Cl)cc2)C1=O (stereo not drawn)	3	8	-15	13	-4	1
Cc1ccc(OCCCC(=O)N(C)CC(=O)Nc2c(C)cccc2C)cc1	1	-8	-7	-8	2	/
O=C(NCC(=O)N1CCN(C(c2ccccc2)c2ccccc2)CC1)c1ccccc1Br	4	7	-12	21	-7	/
Cn1ccsc1=NC(=O)c1ccc(S(C)(=O)=O)c([N+](=O)[O-])c1	-22	78*	35	-2	0	19
Cc1ccc2c(c1)/C(=C/c1ccccc1)C(=O)N2	2	11	8	-7	-2	4
Cc1ccc(S(=O)(=O)N2C[C@H]3C(=O)C[C@@H](c4ccccc4)N(S(=O)(=O)c4ccc(C)cc4)[C@H]3C[C@H]2c2ccccc2Cl)cc1	-11	9	14	-6	/	/
CSc1cccc(NC(=S)N(CCCN2CCCC2)Cc2cccn2Cc2ccc(Cl)cc2)c1	-13	108*	17	-10	-11	?
O=c1[nH]cnc2c1ncn2[C@@H]1O[C@H](COS(=O)(=O)O)[C@@H](O)[C@H]1O	8	-13	-12	3	-2	3
CC(NC(=O)CNC(=O)OCc1ccccc1)C(=O)N1CC(O)CC1C(=O)OCc1ccccc1 (stereo not drawn)	4	11	4	15	65*	6
c1cc(SC2CCCCC2)cc(-c2nc3cnccn3c2NC2CCCCC2)c1	-55*	95*	73*	37	-16	4
CC1=CC(=O)C=CC1=Nc1ccc(N(C)C)cc1	-5	-4	43	-37	/	/
COc1cc(OC)cc(-c2c(C#Cc3ccsc3)c3cc(-c4cc(OC)c(OC)c(OC)c4)ccc3n2C)c1	-2	0	24	10	89*	6
CC1CCN(C(=O)c2nc[nH]c2C(=O)O[C@H](C)c2ccccc2)CC1	-8	12	-18	13	-4	12
O=C(O)CCCN1C(=O)/C(=C\C(Cl)=C\c2ccccc2)SC1=S	-13	108*	-27	94*	-27	66*
COc1ccc(-c2nnc(SCC(=O)Nc3sc4c(c3C#N)CCCC4)n2-c2ccccc2)cc1	-73*	53*	63*	12	-44	6
O=C(NC1CCCCCCC1)c1cc(COc2ccc3ncccc3c2)on1	-16	-10	13	16	49*	23
COc1ccc(OC)c(NC(=O)Cc2csc(NC(=O)Nc3ccccc3OC)n2)c1	-16	54*	-9	-6	1	-9
CC1=CC(=C2C(=O)c3ccccc3C2=O)C=C(C)O1	14	-172	-47	-225	-14	-26
SMILES	KKLEB tox	Peg3 prom inh	CF NFkB block	HIF-2a inh	LMP1 NFkB inh	MITF TRPM1 inh
Cc1ccc(S(=O)(=O)N2CCC(C(=O)N/N=C/c3cccnc3)CC2)cc1	-16	52*	12	18	-3	8
CC(C)N1C/C(=C/c2cccnc2)C(=O)/C(=C/c2cccnc2)C1	13	26	-49	23	?	90*
CC(C)(C)c1nn(-c2ccccc2)c2[nH]c(=O)c(CNc3ccc4c(c3)OCCO4)cc12	16	-19	57*	-28	27	41
CCOc1cc(CNCCCN2CCOCC2)cc(Br)c1OCc1ccccc1Cl	-55*	111*	35	13	-27	37
O=C(Nc1cccc2c1CCCC2)c1cc([N+](=O)[O-])ccc1Cl	-24	44	-17	-16	54*	-14
FC(F)(F)c1ccccc1Cc1c(-c2ccc(Cl)cc2)nc2c3ccccc3ccn12	/	/	/	-43	/	/
Cc1ccc(S(=O)(=O)N2CCN(C(=O)COC(=O)COc3ccc(Cl)cc3)CC2)c(C)c1	9	2	-6	7	58*	-9
COc1ccc(CCNC(=O)Nc2nc(C(N)Cc3ccccc3)cs2)cc1OC (stereo not drawn)	-2	17	-8	12	/	/
NC(=S)N=Nc1c(O)n(Cc2ccc(F)cc2)c2ccccc12	-21	16	-1	7	8	4
Cc1ccc(C(=O)C=CC=Cc2ccccc2)cc1	2	-211	-18	-195	-9	/
COC1CC(NC(C)=O)C(OC(=O)c2ccccc2)C(CBr)O1 (stereo not drawn)	-6	-13	6	0	0	/
CCOC(=S)SCC(=O)Nc1nc(-c2ccccc2)cs1	0	-14	37	-20	5	39
NC1=NC[C@H](Cc2ccc(O)cc2)N1CCCCC1CCCCC1	-19	-1	0	14	-3	43
Cc1cc(NC(=O)CSc2nc3c(sc4ccccc43)c(=O)n2CCCN2CCOCC2)n[nH]1	-25	90*	35	16	-54	8
O=C(Cc1ccccc1F)Nc1cc(S(=O)(=O)N2CCCCC2)ccc1N1CCOCC1	-2	5	26	7	2	/
CC1CCCC(NCC(O)COC(c2ccc(F)cc2)c2ccc(F)cc2)C1C (stereo not drawn)	-14	104*	22	4	-16	86*
Cc1ccc(S(=O)(=O)N2C[C@H]3[C@H]4C(=O)N(Cc5ccccc5)C(=O)[C@H]4CC(=O)[C@H]3[C@@H]2c2ccccc2)cc1	-7	9	-7	14	/	/
CC(C)CCC(O)(c1ccccc1)C(CN1CCOCC1)c1ccccc1 (stereo not drawn)	-5	22	2	15	2	0
Cc1ccc(-n2c(-c3ccccc3)c[n+]3c2CCc2ccccc2-3)c(C)c1	-10	42	22	1	32	76*

Assay outcomes: PubChem BioAssay, several laboratories
